# Screening results from PubChem BioAssay.
# Wnt act = Wnt/beta-catenin pathway activation | AID 743398 | Wnt/beta-catenin reporter cell assay, activator, plate reader | 300,000 tested, 1.2% active | activation, % at 9.35 µM; in the data active means activation above about 30%, passing the limit was not always enough; inconclusive means no clear call, values can overlap the other calls;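 further: 0% = neutral control wells and 100% = positive control wells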
# FXN GAA850 act = activators of GAA850 frataxin (FXN) promoter. 360,000 tested, 0.56% active. activation, % at 6 µM. AID 540364. HEK293 lucGAA850 FXN promoter luciferase reporter, 24 h; percent of 10 µM SAHA response;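 active means activation above the average of all compounds screened plus 3 SD, cutoff fixed separately per campaign, cut at about 7.5% in these data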;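 further: 0% = DMSO wells and 100% = 10 µM SAHA wells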
# esBAF inh = blocks esBAF chromatin remodeling in mouse ES cells. Bmi1-luciferase knock-in reporter, 24 h; 100% = twice the neutral-well signal. reporter increase, % at 12.5 µM. 350,000 tested, 2% active; in the data active means activation above about 40%; inconclusive means no clear call, values can overlap the other calls;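 further: 0% = median of the plate's neutral control wells and 100% = double that signal; a rise in the Bmi1 reporter signal indicates esBAF inhibition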
# AHR act = activators of human aryl hydrocarbon receptor; P35869; AHR-responsive luciferase reporter cells, luminescence; activation, % at 5 µM; 320,000 tested, 2.5% active; AID 2796; in the data active means activation above about 47%;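 further: 0% = vehicle wells and 100% = reference agonist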
# MITF TRPM1 HTS = activators of MITF-driven TRPM1 promoter activity in SK-MEL-5 cells; SK-MEL-5 TRPM1-promoter luciferase, 24 h; % of positive control, neutral wells = 0; activation, % at 12.5 µM; 300,000 tested, 0.75% active;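 active means mean activation of at least 80% with every replicate also reaching 80%; inconclusive means mean reaches 80% but some replicate falls short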;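 further: 0% = neutral control wells and 100% = parthenolide positive control wells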
# AHR act confirm = confirmation of human aryl hydrocarbon receptor activators; shares compounds with AHR act; activation, % at 9 µM; 2,300 tested, 87% active; AID 2845; human cells, AHR-responsive luciferase reporter, luminescence; in the data active means activation above about 49%;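 further: HepG2 hepatoma cells carrying a DRE-driven firefly luciferase reporter; 0% = vehicle wells and 100% = reference agonist wells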
# PXR act counter = counter-screen for AHR activators: human PXR activators | shares compounds with AHR act | cell-based PXR reporter, luciferase luminescence | activation, % at 11.6 µM | 2,300 tested, 88% active | AID 434939; in the data active means activation above about 11%;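 further: human hepatoma DPX-2 cells expressing full-length human PXR; 0% = DMSO and 100% = reference agonist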
# Target sequence (O75469 whole entry, looked up): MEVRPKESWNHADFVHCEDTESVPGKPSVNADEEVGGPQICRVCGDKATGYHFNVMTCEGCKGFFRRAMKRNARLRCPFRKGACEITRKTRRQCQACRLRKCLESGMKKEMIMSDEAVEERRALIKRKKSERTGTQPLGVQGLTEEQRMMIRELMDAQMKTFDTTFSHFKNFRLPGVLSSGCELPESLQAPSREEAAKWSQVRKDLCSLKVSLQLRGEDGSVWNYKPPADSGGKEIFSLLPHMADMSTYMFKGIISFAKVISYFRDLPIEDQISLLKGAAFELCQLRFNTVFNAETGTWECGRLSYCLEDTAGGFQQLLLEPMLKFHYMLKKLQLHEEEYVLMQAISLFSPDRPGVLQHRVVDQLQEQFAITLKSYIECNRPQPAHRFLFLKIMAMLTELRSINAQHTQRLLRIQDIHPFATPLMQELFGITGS
# The depositor's hits bear a star; ? = inconclusive; . = no result shown. Most compounds without a hit are left out; they make up all but 4.2% or so of the library.
SMILES,Wnt act,FXN GAA850 act,esBAF inh,AHR act,MITF TRPM1 HTS,AHR act confirm,PXR act counter
Nc1nc(Nc2cccc(F)c2)nc2ccccc12,.,2,?,83*,44,75*,35*
O=C(Cn1c(NCCCO)nc2ccccc21)c1ccc(Cl)cc1Cl,2,2,12,120*,.,122*,20*
CC(C)NC(=O)C1C(c2ccc(C(F)(F)F)cc2)=Nc2ccccc2N1C(=O)c1ccco1 (stereo unspecified),-1,.,.,.,.,.,.
CO[C@@H]1CN(C)C(=O)c2cc(NC(C)=O)ccc2OC[C@H](C)N(Cc2ccccn2)C[C@@H]1C,.,.,0,.,.,.,.
Cc1cc(C)cc(C(=O)NCc2ccc3c(c2)OCO3)c1,-1,0,-1,106*,.,75*,52*
NS(=O)(=O)c1ccc(NC2=CC(=O)C(=O)c3ccccc32)cc1,0,0,6,114*,.,20,5
O=C(C1CCC1)N1C[C@@H]2[C@H](c3ccccc31)[C@H](CO)N2C(=O)Nc1cccc(F)c1,.,.,1,.,.,.,.
O=C(NC(=S)Nc1ccc(CN2CCOCC2)cc1)c1ccc(-c2cccc(Cl)c2)o1,4,0,3,90*,.,67*,20*
CCOc1ccc(C(=O)O/N=C(\N)c2ccccn2)cc1OCC,21,4,.,7,46,.,.
O=C(Nc1sc2c(c1C(=O)O)CCCCC2)c1ccco1,.,4,11,14,.,.,.
CNC(=O)c1cccnc1Nc1cccc(C(F)(F)F)c1,12,7,.,120*,13,105*,15*
O=C(Nc1ccc(Cl)cc1)c1ccc2snnc2c1,-2,2,57*,129*,54,103*,26*
Cc1cc(C)c2c(c1)SC1=NC(c3ccccc3)(C(F)(F)F)NC(=O)N12 (stereo unspecified),5,1,.,91*,-1,66*,21*
COc1ccc2sc(-c3ccc(SC)cc3)c(-c3ccc(O)cc3)c2c1,-1,1,-4,80*,-6,84*,19*
Fc1cccc2sc(Nc3nnc(-c4ccccc4)o3)nc12,.,4,36,155*,11,120*,22*
C[C@@H]1CN([C@H](C)CO)C(=O)Cc2cc(NC(=O)Nc3ccc4c(c3)OCO4)ccc2O[C@H]1CN(C)Cc1ccncc1,.,.,2,.,.,.,.
O=C(/C=C/c1ccccn1)c1cc(Cl)cc(Cl)c1O,-14,-3,-9,83*,9,113*,219*
CCC(=O)c1ccc(N2CCN(C(=O)c3ccccc3F)CC2)c(F)c1,-3,4,.,4,-2,.,.
C[C@H]1CN([C@@H](C)CO)C(=O)c2cc(NS(C)(=O)=O)ccc2O[C@H]1CN(C)C(=O)Nc1ccc2c(c1)OCO2,.,.,1,.,.,.,.
Cc1ccc(S(=O)(=O)NCc2ccccc2)cc1C(=O)N1CC(C)CC(C)C1 (stereo unspecified),-1,2,-8,0,1,.,.
COc1ccc(/C=N/Nc2nc(N)cc(Cl)n2)cc1OC,17,5,.,89*,-2,72*,16*
CC12CCC(=O)N1C(C(=O)Nc1nc3ccc(Cl)cc3s1)CS2 (stereo unspecified),4,3,27,127*,7,110*,65*
O=C(NC(=S)Nc1ccccc1N1CCOCC1)c1ccccc1F,4,1,2,95*,62,73*,31*
CC(C)NC(=O)N1[C@@H]2CN(C(=O)c3ccccc3F)c3ccccc3[C@@H]2[C@@H]1CO,.,.,2,.,.,.,.
C/C(=C\C(=O)c1ccccc1)NNc1nc2ccccc2s1,13,3,.,97*,6,18,54*
SMILES,Wnt act,FXN GAA850 act,esBAF inh,AHR act,MITF TRPM1 HTS,AHR act confirm,PXR act counter
CCc1c(C)c2c(C)nn(-c3ccccc3)c2[nH]c1=O,5,1,-4,97*,-15,94*,24*
Cc1nnc(N2C(=O)c3cccc4c([N+](=O)[O-])ccc(c34)C2=O)s1,-2,-1,-1,87*,-10,100*,.
CN(C)CC(=O)Nc1ccc2c(c1)[C@@H]1C[C@@H](CC(=O)N(C)C)O[C@H](CO)[C@@H]1O2,.,.,5,.,.,.,.
C/C(=N\OC(=O)NC(C)C)c1sc(-c2ccc(Cl)cc2)nc1C,-5,2,38,109*,62,104*,17*
O=[N+]([O-])c1cccc(-c2cc3ccccc3[nH]2)c1,6,1,29,84*,.,134*,15*
O=C(/C=C/c1ccc(Cl)cc1)NC(=S)Nc1ccc(C(=O)O)cc1,-2,-2,1,0,13,.,.
COc1cc(-c2cc(-c3ccc(N)cc3)[nH]c(=O)c2C#N)cc(OC)c1OC,3,3,-4,101*,.,84*,17*
COc1ccc2[nH]c(=O)c(CNc3ccccc3OC)cc2c1,-1,2,2,24,-5,.,.
CCNC(=O)C[C@@H]1C=C[C@@H](NC(=O)C2CCC2)[C@H](CO)O1,.,.,0,.,.,.,.
CCCCn1nnnc1SCC(=O)Nc1ccc(F)cc1,.,1,-5,16,.,.,.
O=C(NNC(=O)c1ccccc1-n1cccc1)c1ccc(F)cc1,-1,1,.,90*,-15,101*,43*
COc1ccc2sc3ccccc3c(=O)c2c1,0,4,34,9,70,.,.
CCc1ccccc1NC(=O)c1cnccn1,.,-1,-7,.,-4,.,.
O=C(CCN1C(=O)/C(=C/c2ccccc2)SC1=S)NNC(=O)c1ccncc1,-2,0,.,120*,-3,15,5
Cc1cc(OCc2cc(C(=O)N(C)CCCN3CCOCC3)no2)cc(C)c1Cl,-9,3,16,5,19,.,.
COc1cccc(NC(=O)N(C)C[C@H]2Oc3ncc(/C=C/c4ccccc4)cc3C(=O)N([C@@H](C)CO)C[C@H]2C)c1,.,.,24,.,.,.,.
Cc1cc2c(C)nc(-c3ccccc3)nc2o1,49*,3,.,116*,77,159*,39*
O=C(Nc1ccon1)Nc1cc(Cl)ccc1Cl,-1,-1,.,122*,-10,101*,11*
Cc1cnc(NC(=O)c2ccc(-c3nc4ccccc4s3)o2)s1,27,3,20,89*,7,114*,14*
Cn1ccnc1SCc1nc2c(cnn2-c2ccccc2)c(=O)[nH]1,-2,-2,.,82*,4,85*,16*
CN(c1ccccc1)c1nc(-n2ccnc2)nc(-n2ccnc2)n1,.,4,.,92*,-7,106*,29*
Cn1ncc(Cl)c1C(=O)Nc1ccc(Cl)cn1,.,0,36,143*,.,129*,29*
CC(C)C(=O)NC(=S)Nc1sc2c(c1C(N)=O)CCCC2,11,6,.,90*,36,97*,16*
O=C1NC(c2ccc(Cl)cc2)Nc2ccccc21 (stereo unspecified),-2,0,.,80*,-10,115*,25*
COc1ccc(C(=O)OCc2cc(=O)oc3cc(C)ccc23)cc1S(=O)(=O)N1CCOCC1,3,1,17,.,.,.,.
C=CCSc1nnc(-c2nnc(SCC=C)n2-c2ccccc2)n1-c1ccccc1,2,-1,5,0,-9,.,.
